# Measurements reported in PubChem BioAssay AID1159580 (chemical genetic matrix, 2015).
# The campaign covered roughly 5,500 compounds. About 2,000 (36%) were called active. Not shown: some 18% with an inconclusive outcome. The list shows a part of the results. Values without a mark were called inactive. Rule as the data show it: active = normalized growth mostly below about 0.91 (no sharp cut-off); inconclusive = no clear call, values can overlap the other calls; inactive = mostly above about 0.92.
# Assay: chemical genetic growth profiling, strain panel (AID 1159580);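 also: tested at 20 µM; growth read once vehicle control cultures reached saturation at 30 °C; 1 = growth at the plate median or of vehicle wells; lower values mean less growth of the strain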
# Settings: growth OD
# [1] = S. cerevisiae deletion strains, locus YCL061C, strain MRC1, stronger effect = lower value
# [2] = S. cerevisiae deletion strains, locus YHR030C, strain SLT2, stronger effect = lower value
smiles,measurement,setting,value
Oc1c(I)cc(Cl)c2cccnc12,normalized growth,"S. cerevisiae deletion strains, locus YAL021C, strain ccr4, stronger effect = lower value",0.0783 (active)
same,normalized growth,"S. cerevisiae deletion strains, locus YAL026C, strain drs2, stronger effect = lower value",0.0852 (active)
same,normalized growth,"S. cerevisiae deletion strains, locus YAL030W, strain snc1, stronger effect = lower value",0.074 (active)
same,normalized growth,"S. cerevisiae deletion strains, locus YBL061C, strain skt5, stronger effect = lower value",0.0782 (active)
same,normalized growth,"S. cerevisiae deletion strains, locus YBR009C, strain hhf1, stronger effect = lower value",0.0791 (active)
same,normalized growth,"S. cerevisiae deletion strains, locus YBR023C, strain chs3, stronger effect = lower value",0.0818 (active)
same,normalized growth,"S. cerevisiae deletion strains, locus YBR171W, strain sec66, stronger effect = lower value",0.115 (active)
same,normalized growth,"S. cerevisiae deletion strains, locus YBR231C, strain swc5, stronger effect = lower value",0.0829 (active)
same,normalized growth,"S. cerevisiae deletion strains, locus YBR279W, strain paf1, stronger effect = lower value",0.0782 (active)
same,normalized growth,"S. cerevisiae deletion strains, locus YCL011C, strain gbp2, stronger effect = lower value",0.0716 (active)
same,normalized growth,"S. cerevisiae deletion strains, locus YCL016C, strain dcc1, stronger effect = lower value",0.0859 (active)
same,normalized growth,[1],0.0889 (active)
same,normalized growth,"S. cerevisiae deletion strains, locus YCL069W, strain vba3, stronger effect = lower value",0.0861 (active)
same,normalized growth,"S. cerevisiae deletion strains, locus YCR088W, strain abp1, stronger effect = lower value",0.0839 (active)
same,normalized growth,"S. cerevisiae deletion strains, locus YDL005C, strain med2, stronger effect = lower value",0.0947 (active)
same,normalized growth,"S. cerevisiae deletion strains, locus YDL040C, strain nat1, stronger effect = lower value",0.0731 (active)
same,normalized growth,"S. cerevisiae deletion strains, locus YDR001C, strain nth1, stronger effect = lower value",0.0804 (active)
same,normalized growth,"S. cerevisiae deletion strains, locus YDR069C, strain doa4, stronger effect = lower value",0.0805 (active)
same,normalized growth,"S. cerevisiae deletion strains, locus YDR137W, strain rgp1, stronger effect = lower value",0.12 (active)
same,normalized growth,"S. cerevisiae deletion strains, locus YDR159W, strain sac3, stronger effect = lower value",0.115 (active)
same,normalized growth,"S. cerevisiae deletion strains, locus YDR195W, strain ref2",0.156 (active)
same,normalized growth,"S. cerevisiae deletion strains, locus YDR297W, strain sur2, stronger effect = lower value",0.074 (active)
same,normalized growth,"S. cerevisiae deletion strains, locus YDR334W, strain swr1, stronger effect = lower value",0.0896 (active)
same,normalized growth,"S. cerevisiae deletion strains, locus YDR335W, strain msn5, stronger effect = lower value",0.0873 (active)
same,normalized growth,"S. cerevisiae deletion strains, locus YDR392W, strain spt3, stronger effect = lower value",0.119 (active)
same,normalized growth,"S. cerevisiae deletion strains, locus YEL003W, strain gim4, stronger effect = lower value",0.0685 (active)
same,normalized growth,"S. cerevisiae deletion strains, locus YEL037C, strain rad23, stronger effect = lower value",0.0804 (active)
same,normalized growth,"S. cerevisiae deletion strains, locus YEL061C, strain CIN8 (second series), stronger effect = lower value",0.0788 (active)
same,normalized growth,"S. cerevisiae deletion strains, locus YER015W, strain faa2, stronger effect = lower value",0.0769 (active)
same,normalized growth,"S. cerevisiae deletion strains, locus YER016W, strain bim1, stronger effect = lower value",0.0802 (active)
same,normalized growth,"S. cerevisiae deletion strains, locus YER111C, strain swi4, stronger effect = lower value",0.103 (active)
same,normalized growth,"S. cerevisiae deletion strains, locus YER155C, strain BEM2 (second series), stronger effect = lower value",0.127 (active)
same,normalized growth,"S. cerevisiae deletion strains, locus YFR010W, strain ubp6, stronger effect = lower value",0.0904 (active)
same,normalized growth,"S. cerevisiae deletion strains, locus YGL167C, strain pmr1, stronger effect = lower value",0.0969 (active)
same,normalized growth,"S. cerevisiae deletion strains, locus YGL173C, strain kem1, stronger effect = lower value",0.088 (active)
same,normalized growth,"S. cerevisiae deletion strains, locus YGL227W, strain vid30, stronger effect = lower value",0.0887 (active)
same,normalized growth,"S. cerevisiae deletion strains, locus YGL240W, strain doc1, stronger effect = lower value",0.104 (active)
same,normalized growth,"S. cerevisiae deletion strains, locus YGL253W, strain hxk2, stronger effect = lower value",0.0777 (active)
same,normalized growth,"S. cerevisiae deletion strains, locus YHR013C, strain ard1, stronger effect = lower value",0.139 (active)
same,normalized growth,"S. cerevisiae deletion strains, locus YHR027C, strain rpn1, stronger effect = lower value",0.0784 (active)
same,normalized growth,[2],0.148 (active)
same,normalized growth,"S. cerevisiae deletion strains, locus YHR079C, strain IRE1, stronger effect = lower value",0.134 (active)
same,normalized growth,"S. cerevisiae deletion strains, locus YHR142W, strain chs7, stronger effect = lower value",0.104 (active)
same,normalized growth,"S. cerevisiae deletion strains, locus YJL092W, strain hpr5, stronger effect = lower value",0.0829 (active)
same,normalized growth,"S. cerevisiae deletion strains, locus YJL095W, strain BCK1 (second series), stronger effect = lower value",0.0763 (active)
same,normalized growth,"S. cerevisiae deletion strains, locus YJL095W, strain BCK1, stronger effect = lower value",0.127 (active)
same,normalized growth,"S. cerevisiae deletion strains, locus YJL115W, strain asf1, stronger effect = lower value",0.101 (active)
same,normalized growth,"S. cerevisiae deletion strains, locus YJL129C, strain trk1, stronger effect = lower value",0.102 (active)
same,normalized growth,"S. cerevisiae deletion strains, locus YJL154C, strain vps35, stronger effect = lower value",0.0859 (active)
same,normalized growth,"S. cerevisiae deletion strains, locus YJL164C, strain tpk1, stronger effect = lower value",0.0769 (active)
same,normalized growth,"S. cerevisiae deletion strains, locus YJL166W, strain qcr8, stronger effect = lower value",0.0785 (active)
same,normalized growth,"S. cerevisiae deletion strains, locus YJR066W, strain TOR1, stronger effect = lower value",0.00414 (active)
same,normalized growth,"S. cerevisiae deletion strains, locus YKL160W, strain elf1, stronger effect = lower value",0.0922 (active)
same,normalized growth,"S. cerevisiae deletion strains, locus YKR026C, strain gcn3, stronger effect = lower value",0.0898 (active)
same,normalized growth,"S. cerevisiae deletion strains, locus YKR091W, strain srl3, stronger effect = lower value",0.0766 (active)
same,normalized growth,"S. cerevisiae deletion strains, locus YLL001W, strain dnm1, stronger effect = lower value",0.0857 (active)
same,normalized growth,"S. cerevisiae deletion strains, locus YLL026W, stronger effect = lower value",0.0726 (active)
same,normalized growth,"S. cerevisiae deletion strains, locus YLL041C, strain sdh2, stronger effect = lower value",0.0731 (active)
same,normalized growth,"S. cerevisiae deletion strains, locus YLR027C, strain aat2, stronger effect = lower value",0.071 (active)
same,normalized growth,"S. cerevisiae deletion strains, locus YLR113W, strain HOG1, stronger effect = lower value",0.163 (active)
same,normalized growth,"S. cerevisiae deletion strains, locus YLR221C, strain rsa3, stronger effect = lower value",0.0761 (active)
same,normalized growth,"S. cerevisiae deletion strains, locus YLR258W, strain gsy2, stronger effect = lower value",0.0743 (active)
same,normalized growth,"S. cerevisiae deletion strains, locus YLR262C, strain YPT6 (second series), stronger effect = lower value",0.0974 (active)
same,normalized growth,"S. cerevisiae deletion strains, locus YLR320W, strain mms22, stronger effect = lower value",0.0998 (active)
same,normalized growth,"S. cerevisiae deletion strains, locus YLR342W, strain FKS1, stronger effect = lower value",0.0803 (active)
same,normalized growth,"S. cerevisiae deletion strains, locus YLR357W, strain rsc2, stronger effect = lower value",0.172 (active)
same,normalized growth,"S. cerevisiae deletion strains, locus YLR370C, strain arc18, stronger effect = lower value",0.0859 (active)
same,normalized growth,"S. cerevisiae deletion strains, locus YLR384C, strain iki3, stronger effect = lower value",0.0798 (active)
same,normalized growth,"S. cerevisiae deletion strains, locus YML120C, strain ndi1, stronger effect = lower value",0.0749 (active)
same,normalized growth,"S. cerevisiae deletion strains, locus YMR058W, strain fet3, stronger effect = lower value",0.0885 (active)
same,normalized growth,"S. cerevisiae deletion strains, locus YMR125W, strain sto1, stronger effect = lower value",0.106 (active)
same,normalized growth,"S. cerevisiae deletion strains, locus YMR129W, stronger effect = lower value",0.0728 (active)
same,normalized growth,"S. cerevisiae deletion strains, locus YMR205C, strain PFK2, stronger effect = lower value",0.11 (active)
same,normalized growth,"S. cerevisiae deletion strains, locus YMR231W, strain pep5, stronger effect = lower value",0.0867 (active)
same,normalized growth,"S. cerevisiae deletion strains, locus YNL071W, strain lat1, stronger effect = lower value",0.0765 (active)
same,normalized growth,"S. cerevisiae deletion strains, locus YNL183C, strain NPR1, stronger effect = lower value",0.00429 (active)
same,normalized growth,"S. cerevisiae deletion strains, locus YNL209W, strain ssb2, stronger effect = lower value",0.076 (active)
same,normalized growth,"S. cerevisiae deletion strains, locus YNL248C, strain rpa49, stronger effect = lower value",0.104 (active)
same,normalized growth,"S. cerevisiae deletion strains, locus YNL322C, strain KRE1 (second series), stronger effect = lower value",0.0819 (active)
same,normalized growth,"S. cerevisiae deletion strains, locus YNR049C, strain mso1, stronger effect = lower value",0.0835 (active)
same,normalized growth,"S. cerevisiae deletion strains, locus YOR001W, strain rrp6, stronger effect = lower value",0.0849 (active)
same,normalized growth,"S. cerevisiae deletion strains, locus YOR070C, strain gyp1, stronger effect = lower value",0.106 (active)
same,normalized growth,"S. cerevisiae deletion strains, locus YOR080W, strain dia2, stronger effect = lower value",0.0874 (active)
same,normalized growth,"S. cerevisiae deletion strains, locus YOR083W, strain WHI5, stronger effect = lower value",0.0797 (active)
same,normalized growth,"S. cerevisiae deletion strains, locus YOR106W, strain vam3, stronger effect = lower value",0.0829 (active)
same,normalized growth,"S. cerevisiae deletion strains, locus YOR231W, strain MKK1, stronger effect = lower value",0.122 (active)
same,normalized growth,"S. cerevisiae deletion strains, locus YOR265W, strain rbl2, stronger effect = lower value",0.072 (active)
same,normalized growth,"S. cerevisiae deletion strains, locus YOR270C, strain vph1, stronger effect = lower value",0.139 (active)
same,normalized growth,"S. cerevisiae deletion strains, locus YOR290C, strain snf2, stronger effect = lower value",0.0977 (active)
same,normalized growth,"S. cerevisiae deletion strains, locus YPL051W, strain arl3, stronger effect = lower value",0.0807 (active)
same,normalized growth,"S. cerevisiae deletion strains, locus YPL078C, strain atp4, stronger effect = lower value",0.0919 (active)
same,normalized growth,"S. cerevisiae deletion strains, locus YPL106C, strain sse1, stronger effect = lower value",0.139 (active)
same,normalized growth,"S. cerevisiae deletion strains, locus YPL240C, strain hsp82, stronger effect = lower value",0.0779 (active)
same,normalized growth,"S. cerevisiae deletion strains, locus YPL256C, strain CLN2, stronger effect = lower value",0.143 (active)
C#CCOc1c(Cl)cccc1Cl,normalized growth,"S. cerevisiae deletion strains, locus YAL013W, strain DEP1, stronger effect = lower value",0.97
same,normalized growth,"S. cerevisiae deletion strains, locus YBR229C, strain ROT2, stronger effect = lower value",0.989
same,normalized growth,[1],0.954
same,normalized growth,"S. cerevisiae deletion strains, locus YDL101C, strain DUN1, stronger effect = lower value",0.962
same,normalized growth,"S. cerevisiae deletion strains, locus YDL134C, strain PPH21, stronger effect = lower value",1.01
same,normalized growth,"S. cerevisiae deletion strains, locus YDR150W, strain NUM1, stronger effect = lower value",0.937
same,normalized growth,"S. cerevisiae deletion strains, locus YEL061C, strain CIN8, stronger effect = lower value",1.01
same,normalized growth,"S. cerevisiae deletion strains, locus YGR078C, strain PAC10, stronger effect = lower value",0.992
same,normalized growth,[2],0.995
same,normalized growth,"S. cerevisiae deletion strains, locus YHR087W, strain rtc3, stronger effect = lower value",1.04
same,normalized growth,"S. cerevisiae deletion strains, locus YJR043C, strain POL32, stronger effect = lower value",0.972
same,normalized growth,"S. cerevisiae deletion strains, locus YJR075W, strain HOC1, stronger effect = lower value",1.03
same,normalized growth,"S. cerevisiae deletion strains, locus YKL190W, strain CNB1, stronger effect = lower value",1.01
same,normalized growth,"S. cerevisiae deletion strains, locus YLR039C, strain RIC1, stronger effect = lower value",0.872
same,normalized growth,"S. cerevisiae deletion strains, locus YLR058C, strain SHM2 (second series), stronger effect = lower value",1.01
same,normalized growth,"S. cerevisiae deletion strains, locus YLR085C, strain ARP6, stronger effect = lower value",0.966
same,normalized growth,"S. cerevisiae deletion strains, locus YLR262C, strain YPT6, stronger effect = lower value",0.838
same,normalized growth,"S. cerevisiae deletion strains, locus YML094W, strain GIM5, stronger effect = lower value",0.987
same,normalized growth,"S. cerevisiae deletion strains, locus YMR219W, strain ESC1, stronger effect = lower value",0.995
same,normalized growth,"S. cerevisiae deletion strains, locus YMR263W, strain SAP30, stronger effect = lower value",0.998
same,normalized growth,"S. cerevisiae deletion strains, locus YNL153C, strain GIM3, stronger effect = lower value",0.982
same,normalized growth,"S. cerevisiae deletion strains, locus YNL298W, strain CLA4 (second series), stronger effect = lower value",0.982
same,normalized growth,"S. cerevisiae deletion strains, locus YNL322C, strain KRE1, stronger effect = lower value",0.986
same,normalized growth,"S. cerevisiae deletion strains, locus YNR030W, strain Alg12, stronger effect = lower value",1.01
same,normalized growth,"S. cerevisiae deletion strains, locus YPL055C, strain LGE1, stronger effect = lower value",0.985
same,normalized growth,"S. cerevisiae deletion strains, locus YPL241C, strain CIN2, stronger effect = lower value",0.989
same,normalized growth,"S. cerevisiae deletion strains, locus YPR135W, strain CTF4, stronger effect = lower value",0.998
same,normalized growth,"S. cerevisiae strains, strain wild type, stronger effect = lower value",0.999
